Legend:
Experiment in all cases: log2 ratio of Biotin-Ahx-Ub-VS probe labelling (fragment/DMSO); higher = less target engagement (more negative = stronger competition), active = hit call of the paper (q ≤ 0.05, log2 ratio ≤ -1)
Conditions in all cases: compound concentration: 200 uM; treatment time: 3 h
USP19 = target: T1, USP19 (UniProt O94966)
T1 sequence (whole entry): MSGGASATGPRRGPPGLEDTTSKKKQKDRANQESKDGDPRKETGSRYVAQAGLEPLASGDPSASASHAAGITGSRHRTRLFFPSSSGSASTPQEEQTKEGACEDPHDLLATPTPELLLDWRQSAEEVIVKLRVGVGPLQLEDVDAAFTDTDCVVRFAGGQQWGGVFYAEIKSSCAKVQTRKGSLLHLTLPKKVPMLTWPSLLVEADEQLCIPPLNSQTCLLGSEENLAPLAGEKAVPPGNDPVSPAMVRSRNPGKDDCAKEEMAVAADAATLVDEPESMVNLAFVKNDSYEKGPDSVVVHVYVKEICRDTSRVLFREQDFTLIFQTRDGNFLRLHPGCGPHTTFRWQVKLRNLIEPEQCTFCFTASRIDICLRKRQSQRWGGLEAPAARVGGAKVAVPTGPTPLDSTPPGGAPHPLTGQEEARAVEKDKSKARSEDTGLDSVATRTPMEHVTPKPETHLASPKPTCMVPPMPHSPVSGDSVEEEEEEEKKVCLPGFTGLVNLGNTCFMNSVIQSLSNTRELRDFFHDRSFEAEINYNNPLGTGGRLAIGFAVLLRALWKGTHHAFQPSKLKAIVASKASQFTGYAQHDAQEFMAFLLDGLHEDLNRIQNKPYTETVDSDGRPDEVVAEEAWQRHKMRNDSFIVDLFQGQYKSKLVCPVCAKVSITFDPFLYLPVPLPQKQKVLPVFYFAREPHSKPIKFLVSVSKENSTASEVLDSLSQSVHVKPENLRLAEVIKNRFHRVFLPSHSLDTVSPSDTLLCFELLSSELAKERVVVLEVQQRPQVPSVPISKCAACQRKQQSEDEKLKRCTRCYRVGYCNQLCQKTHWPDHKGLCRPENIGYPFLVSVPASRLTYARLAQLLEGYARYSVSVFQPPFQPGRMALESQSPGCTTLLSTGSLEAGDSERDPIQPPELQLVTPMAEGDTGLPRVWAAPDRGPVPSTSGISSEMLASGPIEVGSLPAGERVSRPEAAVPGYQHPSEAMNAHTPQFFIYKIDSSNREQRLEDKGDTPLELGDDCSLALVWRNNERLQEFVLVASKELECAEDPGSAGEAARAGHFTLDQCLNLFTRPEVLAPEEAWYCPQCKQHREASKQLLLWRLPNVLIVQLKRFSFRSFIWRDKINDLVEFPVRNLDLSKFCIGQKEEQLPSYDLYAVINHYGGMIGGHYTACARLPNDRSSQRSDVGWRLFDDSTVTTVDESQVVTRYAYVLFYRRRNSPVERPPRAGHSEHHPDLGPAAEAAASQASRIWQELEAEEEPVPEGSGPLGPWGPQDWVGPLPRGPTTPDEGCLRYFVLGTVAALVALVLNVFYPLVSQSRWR
Summary of the method: (§1)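 Average log2 ratios of fragment over vehicle were obtained by unpaired t-test from global-median-normalised Spectronaut label-free quantities. Proteins with ≥2 unique peptides were included. HEK293T lysate (495 µg per sample) was treated in triplicate with fragment at 200 µM or vehicle for 3 h, then with Biotin-Ahx-Ub-VS at 0.5 µM final for 1 h, and labelled DUBs were NeutrAvidin-enriched and run by diaPASEF LC-MS/MS.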

USP22 = target: T2, USP22 (UniProt Q9UPT9)
T2 sequence (whole entry): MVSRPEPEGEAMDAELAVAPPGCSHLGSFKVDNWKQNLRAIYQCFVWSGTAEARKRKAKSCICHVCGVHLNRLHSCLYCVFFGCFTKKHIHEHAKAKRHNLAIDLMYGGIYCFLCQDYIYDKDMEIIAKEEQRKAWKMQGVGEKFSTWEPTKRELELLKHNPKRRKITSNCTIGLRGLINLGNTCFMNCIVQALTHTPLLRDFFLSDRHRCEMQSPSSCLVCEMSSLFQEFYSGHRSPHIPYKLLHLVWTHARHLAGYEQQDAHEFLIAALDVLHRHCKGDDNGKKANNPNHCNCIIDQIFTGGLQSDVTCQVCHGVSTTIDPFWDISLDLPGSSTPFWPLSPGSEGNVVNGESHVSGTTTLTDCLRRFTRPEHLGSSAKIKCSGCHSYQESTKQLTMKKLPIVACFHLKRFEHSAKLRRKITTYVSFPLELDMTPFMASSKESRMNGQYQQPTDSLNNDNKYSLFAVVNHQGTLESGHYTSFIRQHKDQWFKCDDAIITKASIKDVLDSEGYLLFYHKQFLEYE
Summary of the method: as §1

USP24 = USP24 (UniProt Q9UPU5)
Chain of USP24 (Q9UPU5 whole entry): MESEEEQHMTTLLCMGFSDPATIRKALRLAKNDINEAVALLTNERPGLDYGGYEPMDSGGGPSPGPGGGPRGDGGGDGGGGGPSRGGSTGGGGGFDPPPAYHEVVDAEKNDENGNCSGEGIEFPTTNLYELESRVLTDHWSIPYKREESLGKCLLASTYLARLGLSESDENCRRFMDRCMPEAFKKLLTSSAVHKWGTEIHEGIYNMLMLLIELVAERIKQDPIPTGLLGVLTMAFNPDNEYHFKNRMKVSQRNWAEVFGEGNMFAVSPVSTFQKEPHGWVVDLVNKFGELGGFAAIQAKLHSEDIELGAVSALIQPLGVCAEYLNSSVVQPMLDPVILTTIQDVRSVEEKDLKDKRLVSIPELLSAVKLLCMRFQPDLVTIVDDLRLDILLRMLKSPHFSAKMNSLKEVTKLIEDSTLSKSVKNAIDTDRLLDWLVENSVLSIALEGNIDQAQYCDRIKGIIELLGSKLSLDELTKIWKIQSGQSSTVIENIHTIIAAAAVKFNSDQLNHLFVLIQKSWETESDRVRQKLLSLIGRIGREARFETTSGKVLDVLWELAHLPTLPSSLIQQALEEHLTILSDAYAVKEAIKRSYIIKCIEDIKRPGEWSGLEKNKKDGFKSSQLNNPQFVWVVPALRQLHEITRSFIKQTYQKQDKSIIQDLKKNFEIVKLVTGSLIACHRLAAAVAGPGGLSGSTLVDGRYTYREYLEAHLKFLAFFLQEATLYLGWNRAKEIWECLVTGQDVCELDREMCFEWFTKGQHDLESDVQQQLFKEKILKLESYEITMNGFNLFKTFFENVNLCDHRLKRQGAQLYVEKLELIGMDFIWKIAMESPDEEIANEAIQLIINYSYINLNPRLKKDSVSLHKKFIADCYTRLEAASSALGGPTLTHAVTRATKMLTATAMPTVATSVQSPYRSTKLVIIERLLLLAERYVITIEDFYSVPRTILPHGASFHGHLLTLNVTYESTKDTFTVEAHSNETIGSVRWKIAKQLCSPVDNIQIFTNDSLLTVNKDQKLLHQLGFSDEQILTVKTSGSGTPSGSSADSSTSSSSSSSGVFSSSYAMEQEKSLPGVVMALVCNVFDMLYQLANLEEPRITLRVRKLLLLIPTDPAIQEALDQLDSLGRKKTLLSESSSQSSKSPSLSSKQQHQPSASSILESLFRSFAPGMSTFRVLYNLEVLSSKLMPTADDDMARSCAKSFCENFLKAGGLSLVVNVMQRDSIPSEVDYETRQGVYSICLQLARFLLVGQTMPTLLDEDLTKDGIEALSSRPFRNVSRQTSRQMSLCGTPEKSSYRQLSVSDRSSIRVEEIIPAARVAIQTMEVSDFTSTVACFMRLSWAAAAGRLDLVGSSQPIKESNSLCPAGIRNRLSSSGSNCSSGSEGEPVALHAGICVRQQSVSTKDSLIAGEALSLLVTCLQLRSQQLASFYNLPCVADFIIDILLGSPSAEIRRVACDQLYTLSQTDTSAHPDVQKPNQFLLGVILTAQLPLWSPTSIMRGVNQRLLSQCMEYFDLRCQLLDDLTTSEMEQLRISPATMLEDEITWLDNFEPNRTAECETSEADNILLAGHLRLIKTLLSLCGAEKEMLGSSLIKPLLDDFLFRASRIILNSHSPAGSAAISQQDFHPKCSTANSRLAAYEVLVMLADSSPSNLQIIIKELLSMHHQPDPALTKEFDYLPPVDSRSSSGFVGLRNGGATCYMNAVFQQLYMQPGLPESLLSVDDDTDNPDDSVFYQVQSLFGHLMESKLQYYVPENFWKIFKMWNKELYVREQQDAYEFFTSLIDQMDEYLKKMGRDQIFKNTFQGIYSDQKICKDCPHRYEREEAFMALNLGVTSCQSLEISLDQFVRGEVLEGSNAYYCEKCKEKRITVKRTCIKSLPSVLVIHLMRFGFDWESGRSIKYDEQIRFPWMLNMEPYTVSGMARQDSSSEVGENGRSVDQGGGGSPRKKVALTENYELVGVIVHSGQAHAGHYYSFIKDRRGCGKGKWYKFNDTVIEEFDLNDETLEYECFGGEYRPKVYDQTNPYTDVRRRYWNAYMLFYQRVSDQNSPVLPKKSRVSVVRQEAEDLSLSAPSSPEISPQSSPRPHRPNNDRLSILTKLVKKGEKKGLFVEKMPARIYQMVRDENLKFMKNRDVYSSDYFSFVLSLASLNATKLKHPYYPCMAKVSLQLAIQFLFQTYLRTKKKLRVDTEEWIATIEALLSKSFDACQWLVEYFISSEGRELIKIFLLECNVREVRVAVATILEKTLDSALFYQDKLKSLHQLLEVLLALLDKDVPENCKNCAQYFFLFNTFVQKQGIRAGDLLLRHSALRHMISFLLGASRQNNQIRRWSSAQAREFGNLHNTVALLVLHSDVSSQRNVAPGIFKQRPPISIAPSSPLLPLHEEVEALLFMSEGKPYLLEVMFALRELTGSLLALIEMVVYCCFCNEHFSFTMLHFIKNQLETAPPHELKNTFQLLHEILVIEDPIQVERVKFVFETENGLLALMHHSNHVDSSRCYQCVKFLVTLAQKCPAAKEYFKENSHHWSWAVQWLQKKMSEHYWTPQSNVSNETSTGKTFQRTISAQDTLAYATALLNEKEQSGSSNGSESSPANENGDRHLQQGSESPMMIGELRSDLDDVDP
Summary of the method: as §1

USP25 = target: T3, USP25 (UniProt Q9UHP3)
T3 sequence (whole entry): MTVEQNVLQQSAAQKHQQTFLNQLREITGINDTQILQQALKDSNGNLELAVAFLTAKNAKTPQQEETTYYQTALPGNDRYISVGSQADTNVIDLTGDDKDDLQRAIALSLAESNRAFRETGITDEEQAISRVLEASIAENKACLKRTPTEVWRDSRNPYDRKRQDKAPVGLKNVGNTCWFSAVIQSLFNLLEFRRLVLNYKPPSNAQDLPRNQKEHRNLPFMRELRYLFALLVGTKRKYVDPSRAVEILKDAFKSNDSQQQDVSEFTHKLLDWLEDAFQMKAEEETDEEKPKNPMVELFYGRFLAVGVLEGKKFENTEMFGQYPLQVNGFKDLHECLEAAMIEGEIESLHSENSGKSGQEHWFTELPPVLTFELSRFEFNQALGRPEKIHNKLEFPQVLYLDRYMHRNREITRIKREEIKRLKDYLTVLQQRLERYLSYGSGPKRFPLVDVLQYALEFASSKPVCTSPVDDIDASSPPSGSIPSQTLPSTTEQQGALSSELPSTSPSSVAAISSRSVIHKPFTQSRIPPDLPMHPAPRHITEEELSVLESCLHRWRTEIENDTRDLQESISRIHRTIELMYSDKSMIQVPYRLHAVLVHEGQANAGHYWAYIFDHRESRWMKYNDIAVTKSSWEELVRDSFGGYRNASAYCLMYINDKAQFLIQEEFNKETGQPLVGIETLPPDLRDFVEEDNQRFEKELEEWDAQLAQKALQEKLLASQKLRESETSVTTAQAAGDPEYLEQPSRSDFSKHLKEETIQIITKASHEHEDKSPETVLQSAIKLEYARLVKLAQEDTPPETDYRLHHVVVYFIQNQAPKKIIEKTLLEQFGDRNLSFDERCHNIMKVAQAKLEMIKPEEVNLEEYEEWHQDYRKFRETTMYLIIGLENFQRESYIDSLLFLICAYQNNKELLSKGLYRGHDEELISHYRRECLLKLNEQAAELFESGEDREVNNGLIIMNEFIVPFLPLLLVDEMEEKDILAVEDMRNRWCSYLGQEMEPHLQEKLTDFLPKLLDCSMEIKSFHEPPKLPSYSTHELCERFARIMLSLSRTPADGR
Summary of the method: as §1

USP28 = target: T4, USP28 (UniProt Q96RU2)
T4 sequence (whole entry): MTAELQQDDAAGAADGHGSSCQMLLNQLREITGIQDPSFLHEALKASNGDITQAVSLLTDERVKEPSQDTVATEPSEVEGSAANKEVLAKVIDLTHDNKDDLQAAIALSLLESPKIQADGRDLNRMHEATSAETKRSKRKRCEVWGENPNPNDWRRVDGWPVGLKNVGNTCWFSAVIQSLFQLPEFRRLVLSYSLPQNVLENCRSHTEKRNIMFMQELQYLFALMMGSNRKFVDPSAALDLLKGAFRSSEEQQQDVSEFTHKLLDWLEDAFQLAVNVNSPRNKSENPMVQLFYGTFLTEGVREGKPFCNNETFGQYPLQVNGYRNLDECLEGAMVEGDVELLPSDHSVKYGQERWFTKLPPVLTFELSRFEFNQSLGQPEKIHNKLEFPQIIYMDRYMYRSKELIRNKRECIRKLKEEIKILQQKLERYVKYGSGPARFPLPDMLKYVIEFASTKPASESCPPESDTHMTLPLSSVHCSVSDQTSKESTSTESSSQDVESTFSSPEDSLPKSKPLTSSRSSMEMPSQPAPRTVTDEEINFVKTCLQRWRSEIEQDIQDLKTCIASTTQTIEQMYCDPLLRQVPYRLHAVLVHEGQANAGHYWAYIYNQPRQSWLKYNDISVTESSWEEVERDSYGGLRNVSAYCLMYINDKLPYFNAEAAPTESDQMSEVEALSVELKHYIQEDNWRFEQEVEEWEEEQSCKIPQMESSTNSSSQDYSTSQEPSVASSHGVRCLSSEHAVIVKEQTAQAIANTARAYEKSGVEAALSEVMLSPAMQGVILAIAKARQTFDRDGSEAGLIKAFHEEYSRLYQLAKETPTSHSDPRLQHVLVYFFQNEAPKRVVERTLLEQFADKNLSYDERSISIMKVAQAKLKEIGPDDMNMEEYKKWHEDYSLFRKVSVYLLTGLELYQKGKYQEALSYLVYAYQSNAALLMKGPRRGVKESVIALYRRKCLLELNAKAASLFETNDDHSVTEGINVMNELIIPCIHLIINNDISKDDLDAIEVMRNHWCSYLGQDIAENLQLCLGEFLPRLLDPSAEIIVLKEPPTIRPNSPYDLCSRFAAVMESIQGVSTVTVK
Summary of the method: as §1

Measured: log2 ratio of Biotin-Ahx-Ub-VS probe labelling

NC(=O)C1CCCN(C(=O)CCl)C1 (stereo not given)
inactive: USP19 -0.249 | USP22 0.245 | USP24 -0.257 | USP25 -0.119 | USP28 -0.348
